Several values for one entry are separate records, joined by “and”; a condition that tells them apart may be missing. Equal entries are not always repeated. The panel holds about 83,000 compounds, 20% with a hit somewhere; the sample as a whole holds those more often.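 Plates (96-well) were seeded with cells, treated with compound at one concentration, and incubated for 48 hours before percent growth was determined.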 Values without a mark were called inactive. Activity calls are given as the source filed them. Rule for the calls: active = growth percent below 10; inactive = the rest.
Each compound was assayed on BT-549 breast (assay: NCI-60 one-dose screen, 48 h (100 = growth as untreated, 0 = no growth, -100 = all killed)). Conditions: 10 µM unless noted.
OCCCc1ccccc1 showed a growth of 101%.
With S=c1nn[nH]n1C1CCCCC1 the growth was 125%.
CC1=CC(=O)C=CC1=Nc1ccc(N(C)C)cc1 was tested, and the growth was 79% and 27.8%.
For Nc1nc(=S)c2[nH]cnc2[nH]1, the growth was 30.7% and 19.5%.
O=c1[nH]c(=S)[nH]n1C(=S)n1[nH]c(=S)[nH]c1=O gave a growth of 108%.
In the case of CN(C)C(=N)N=C(N)N, the growth is reported as 80.2% and 156%.
With COc1ccc2nccc(Cl)c2c1 the growth was 98.4%.
With COc1ccc(CCn2cnn3c(=O)c4ccccc4nc3c2=O)cc1OC the growth was 91.4% and 114%.
With N=C(N=C(N)N)N1CCOCC1 the growth was 115% and 103%.
N#CC(=S)Nc1ccc(Cl)c(Cl)c1 was tested, and the growth was -4.25% (active).
For O=C1C(=O)c2ccccc2C(O)=C1CC=C(Cl)Cl, the growth was 63% and 71.6%.
With CCOC(=O)C1=C(C)NC(C)=C(C(=O)OCC)C1 the growth was 110% and 93.7%.
COc1ccc(CCO)cc1 gave a growth of 105%.
Compound COc1ccc(/C=N/Nc2nc3ccccc3s2)cc1 has a growth of 97.6%.
Nc1ccccc1SC1CC(=O)N(c2ccc(I)cc2)C1=O (stereo unspecified) showed a growth of 91.6%.
Clc1ccc2c(c1)N(C1CCCN(Cc3ccccc3)C1)c1ccccc1S2 (stereo unspecified) showed a growth of 61.2%.
COc1ccc([N+](=O)[O-])cc1OC was tested, and the growth was 110%.
For NC(=O)Cc1nc(O)cc(=O)[nH]1, the growth was 109%.
N=C(N)N1CCc2ccccc2C1 was tested, and the growth was 84.4% and 103%.
Compound Clc1ccc2sc(-c3ccccc3)nc2c1 has a growth of 109%.
With COc1cc2oc3cc(=O)cc4oc(-c5ccccc5)cc(c2c2c1CCC(c1ccccc1)O2)c43 (stereo unspecified) the growth was 78.8%.
With CC(C)(C)C1=CC(=O)C(C(C)(C)C)=CC1=O the growth was 91.7% and 110%.
With Oc1ccc(O)c(-c2ccccc2)c1 the growth was 55.3%.
COc1ccc(CCl)c(C)c1OC was tested, and the growth was 105%.
For CCNC1=CC(=O)c2ncccc2C1=O, the growth was -27.8% (active).
For O=C1C=CC(=O)N1Cc1ccco1, the growth was 100%.
For CC(C)=NOC(C)C(=O)O (stereo unspecified), the growth was 98%.
For Cc1cc2nc3ccc(=[N+](C)C)cc-3sc2cc1N, the growth was 48.9% and 50.4%.
Compound c1ccc2c[n+](Cc3ccc4ccccc4n3)ccc2c1 has a growth of 47.2%.
In the case of COc1cc([C@@H]2c3cc4c(cc3[C@H](O)[C@H]3COC(=O)[C@@H]23)OCO4)cc(OC)c1OC, the growth is reported as 22.3%.
NNC(=O)Nc1ccccc1 was tested, and the growth was 104%.
For Cc1nc2c(=O)[nH]c(=S)[nH]c2[nH]c1=O, the growth was 118% and 105%.
With Oc1cccnc1CN1CCOCC1 the growth was 118% and 115%.
In the case of O=C1c2ccccc2CN1c1ccccc1, the growth is reported as 96.6%.
COC1C(OC(N)=O)C(O)C(Oc2ccc3c(O)c(NC(=O)c4ccc(O)c(CC=C(C)C)c4)c(=O)oc3c2C)OC1(C)C (stereo unspecified) was tested, and the growth was 112% and 97.8%.
Work on C/C=C/C(=O)OCCCCCCCCCCCC yielded a growth of 97%.
